Pf growth 48h – Primary qHTS for delayed death inhibitors of the malarial parasite plastid, 48 hour incubation. P. falciparum luciferase growth in erythrocytes, 48 h. Potency, µM (highest dose often 28.7 µM), inactives show at the top dose activity change, negative = inhibition, most hits filed as inhibitors. actives 5.9% (n = 310,000); also: % is scaled to controls: 0 for no effect and ±100 for the full control effect
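Parasite viability was followed by luminescence of a genomically integrated firefly luciferase. Cultures held 0.1% parasitemia at 2% hematocrit (final), incubated under 5% CO2 at 37 C.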
AmpC detergent – qHTS Inhibitors of AmpC Beta-Lactamase (assay with detergent) | Potency, µM (top dose mostly 114 µM), without a hit: top-dose activity change, negative = inhibition, hits mostly inhibitors | actives 0.041% (n = 370,000) | AmpC hydrolysis of nitrocefin, absorbance 480 nm, 0.01% Triton;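 also: 0% = no-compound wells and -100% = no-enzyme wells; nearly all actives have a fitted effect of over 25% in size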
Target sequence (P00811 whole entry, looked up): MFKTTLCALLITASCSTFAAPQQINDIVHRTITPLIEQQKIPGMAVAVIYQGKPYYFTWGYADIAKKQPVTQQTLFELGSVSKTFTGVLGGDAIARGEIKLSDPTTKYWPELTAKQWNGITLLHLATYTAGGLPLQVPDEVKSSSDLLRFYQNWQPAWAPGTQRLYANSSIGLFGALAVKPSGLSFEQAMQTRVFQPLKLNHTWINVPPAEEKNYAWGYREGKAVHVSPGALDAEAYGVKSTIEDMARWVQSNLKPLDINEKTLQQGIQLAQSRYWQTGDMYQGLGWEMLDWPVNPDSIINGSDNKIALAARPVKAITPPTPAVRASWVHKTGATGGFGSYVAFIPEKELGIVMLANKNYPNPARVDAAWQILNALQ
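AmpC (5.3 nM in the dispensed reagent) in 20 mM phosphate pH 7.0 with 0.01% (detergent screen) or 0.0001% Triton X-100 was preincubated with compounds for 15 min at room temperature. Nitrocefin was then added from an 800 uM solution, and hydrolysis was followed at 480 nm.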
Sm TGR inh – qHTS Assay for the Inhibitors of Schistosoma Mansoni Peroxiredoxins | Schistosoma mansoni thioredoxin glutathione reductase (TGR), Q962Y6 | purified TGR, DTNB reduction, TNB absorbance 405 nm | Potency, µM (highest dose often 114 µM), for the others: at the top dose activity change, negative = inhibition, most hits filed as inhibitors | actives 3% (n = 360,000) | AID 485364, 2010; also: % is scaled to controls: 0 for no effect and ±100 for the full control effect; nearly all actives have a fitted effect of over 60% in size
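First, TGR (20 nM dispensed) and NADPH were mixed with compound. Second, a 15 min room-temperature incubation followed. Third, further NADPH and then DTNB were added to start the reaction. Finally, TNB absorbance was monitored kinetically.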
AmpC no deterg – qHTS Inhibitors of AmpC Beta-Lactamase (assay without detergent) | AmpC nitrocefin hydrolysis, absorbance 480 nm, 0.0001% Triton | Potency, µM (series often up to 57.1 µM), for inactives: at the top dose activity change, negative = inhibition, hits mostly inhibitors | actives 0.52% (n = 330,000) | AID 485341, 2010;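 also: plate controls were no compound for no effect and no enzyme for full effect; nearly all actives have a fitted effect of over 20% in size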
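AmpC (5.3 nM in the dispensed reagent) in 20 mM phosphate pH 7.0 with 0.01% (detergent screen) or 0.0001% Triton X-100 was preincubated with compounds for 15 min at room temperature. Nitrocefin was then added from an 800 uM solution, and hydrolysis was followed at 480 nm.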
Pf growth 96h – Primary qHTS for delayed death inhibitors of the malarial parasite plastid, 96 hour incubation | P. falciparum luciferase reporter growth, 96 h | Potency, µM (top dose mostly 28.7 µM), for inactives: at the top dose activity change, negative = inhibition, actives largely listed as inhibitors | actives 6.9% (n = 320,000); also: % is scaled to controls: 0 for no effect and ±100 for the full control effect
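Erythrocytes infected with luciferase-expressing P. falciparum were dispensed at 2% hematocrit and 0.05% parasitemia (final), then incubated with compounds 96 hours at 37 C in 5% CO2. Luminescence after detection reagent addition reported growth.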
SARS PLpro yeast – qHTS of Yeast-based Assay for SARS-CoV PLP; S. cerevisiae expressing SARS-CoV PLpro, growth rescue; actives 0.19% (n = 330,000); AID 485353, 2010; Potency, µM (series often up to 32.9 µM), inactives show at the top dose activity, positive = growth rescue, actives largely listed as activators; calls by dose curve; also: 0% is about no effect; nearly all actives have a fitted effect of over 55% in size
* = called active by the depositor; ? = inconclusive; . = not tested or not shown; [ ] = remark or other dose. Shown are actives, neighbours in structure and some others; about 12% of the full set was active somewhere. Unless noted, calls follow the shape of the dose curve; as a rule, active = well fitted curve in the direction sought with a large enough effect; inconclusive = small, poorly fitted or top-dose-only effect, or another doubt; inactive = no such curve, though single readings can be large; an effect the other way counts as inactive or inconclusive. Potency is read from the fitted curve at half-maximal effect.

SMILES	Pf growth 48h	AmpC detergent	Sm TGR inh	AmpC no deterg	Pf growth 96h	SARS PLpro yeast
CCNC(=S)Nc1ccc(Cl)c([N+](=O)[O-])c1	-17.4%	-10.2%	1.9%	-10.7%[11.4 µM]	-24.9%	-0.9%
Cc1sc2nc(SCC(=O)NCc3ccco3)n(Cc3ccccc3)c(=O)c2c1C	10.4µM*	-1.7%	?	-56.5%	.	6.1%
CC1Cn2cc(C(=O)Nc3ccccc3C(F)(F)F)c(=O)c3c(Cl)ccc(c32)O1 (centres undefined)	1.9%	?	4.6%	-12.8%	38.7%	0.2%
CCOc1c(Br)cc(/C=C2\N=C(C)OC2=O)cc1Br	29.5%	-13.5%	?	-25.4%	40.5%	2.0%
C=CCn1c(SCC(=O)Nc2ccc(Br)cc2)nc(O)c(CC)c1=O	35.4%	-2.3%	0.8%	-27.1%	-1.0%	1.5%
COC(=O)C1CSc2[nH]c(=O)sc2C1c1ccc(OC)c(OC)c1 (centres undefined)	10.4µM*	-10.9%	6.5%	-24.2%	?	4.9%
COc1ccc(C(=O)NCc2ccccc2CN2CCCC2)cc1S(=O)(=O)Nc1ccc(C)cc1	10.4µM*	-14.1%	-35.0%	99.1%	4.15µM*	1.1%
N#Cc1cccc(C(=O)Nc2cccc(S(=O)(=O)N3CCCC3)c2)c1	?	-5.6%	-21.0%	-35.8%	-50.4%	?
Cc1cc(C(=O)OCC(=O)N2c3ccccc3CC2C)c(C)o1 (centres undefined)	?	4.8%	25.1µM*	?	-2.3%	-1.2%
COC(=O)C(C(=O)OC)C(CC(=O)c1ccc(C)cc1)c1cc(OC)c(OC)c(OC)c1 (centres undefined)	-6.7%	?	3.9%	141.1%	?	2.6%
CC1=C(C(=O)OCc2ccccc2)C(c2ccc(Cl)cc2)NC(=O)N1CCCCCC(=O)O (centres undefined)	?	-4.3%	-18.6%	-14.2%	11.7µM*	-14.6%
OCCNCC(O)Cn1c2ccccc2c2ccccc21 (centres undefined)	34.0%	-1.2%	-1.0%	-7.0%	?	0.2%
COC(=O)Cn1cc(C(=O)c2ccccc2F)c2ccccc21	6.9%	-0.4%	-12.9%	-9.2%	1.65µM*	-6.9%
C/C(=N/NC(=O)c1cc(-c2ccccc2)nc2c(Cl)cccc12)c1cccnc1	?	?	-19.2%	-27.3%	10.4µM*	12.4%
O=C1CSC(=Nc2cccc([N+](=O)[O-])c2)N1	-17.8%	1.8%	6.2%	-5.7%	1.65µM*	-2.2%
O=C(NCc1ccco1)c1ccc(S(=O)(=O)N2CCCCC2)cc1	-0.1%	-4.1%	11.7%	-6.8%	27.7%	0.2%
Cc1ccccc1CNC(=O)c1cccc(NC(=O)N2CCSc3ncccc32)c1	.	-10.0%	-6.5%	.	.	.
NC(N)=N/N=C/c1ccc(OCc2ccccc2)cc1	1.47µM*	-0.9%	-12.4%	-24.2%	1.47µM*	-2.3%
CCOC(=O)Cc1nnc(Nc2ccc(C)cc2)c2ccccc12	-6.4%	1.0%	9.3%	-23.8%	10.4µM*	-24.2%
COc1ccc(CNc2ccc3cn[nH]c3c2)c(OC)c1OC	.	-19.1%	-10.5%	-29.1%	?	20.1%
COC(=O)CCCCC(=O)OC	37.8%	3.7%	-1.0%	1.8%	60.7%	1.0%
CN(C)CCNC(=O)c1ccc2c(c1)NC(=O)c1ccccc1S2	11.7µM*	2.7%	3.6%	1.0%	?	0.1%
O=C(c1cn(CC(=O)N2CCCC2)c2ccccc12)C1CCCCC1	21.1%	?	-29.6%	21.3%	-2.4%[5.75 µM]	8.2%
O=C(CCNS(=O)(=O)c1ccc(Br)s1)N1CCN(c2ccccc2)CC1	-6.4%	?	7.5%	9.6%	11.7µM*	-9.4%
COc1cc(/C=C2\N=C(C)OC2=O)cc(OC)c1OC	1.1%	-8.1%	17.8µM*	-22.3%	5.2%	22.4%
SMILES	Pf growth 48h	AmpC detergent	Sm TGR inh	AmpC no deterg	Pf growth 96h	SARS PLpro yeast
Cc1cc2nc(CS)[nH]c2cc1C	?	2.8%	?	-32.7%	?	-0.3%
CC(=O)Nc1ccc(S(=O)(=O)N2CCN(C(=O)c3ncoc3-c3ccccc3)CC2)cc1	10.0%	-9.7%	-11.7%	-5.6%	-0.2%	0.5%
CC(=O)C1=C(C)N(Cc2ccccc2)C(=O)N[C@H]1c1cccs1	?	-1.5%	3.8%	-26.9%	-15.3%	-3.7%
CC1(C)Cc2c(sc(NC(=O)COc3cccc4ccccc34)c2C#N)C(C)(C)N1	?	1.9%	16.6%	22.7%	?	0.6%
Cc1ccc(-c2nc(CS(=O)CC(=O)N3CCN(c4ccc(Cl)cc4)CC3)c(C)o2)cc1 (centres undefined)	.	8.3%	?	.	.	.
COc1ccc(NC(=O)COc2coc(CN3CCc4ccccc4C3)cc2=O)cc1	-16.2%	-7.4%	-6.8%	-1.5%	13.1µM*	-2.3%
COc1ccccc1Cn1c(=O)c2ccccc2n2c(SCc3csc(C)n3)nnc12	?	-14.1%	-13.1%	49.3%	5.22µM*	1.1%
NC(=O)C1CCN(S(=O)(=O)c2ccc(N3CCCCS3(=O)=O)cc2)CC1	.	6.7%	-23.6%	.	.	.
O=C(CSc1nc2ccsc2c(=O)n1Cc1ccc(F)cc1)NCc1ccc(Cl)cc1	.	-3.3%	2.8%	.	.	.
CCCC1=Nc2cc(C(=O)NCc3ccccc3)ccc2Sc2ccccc21	.	16.0%	-0.5%	.	.	.
O=C(O)/C=C/C(=O)Nc1ccc(N2CCOCC2)nc1N1CCOCC1	-6.1%	-17.6%	2.24µM*	-14.7%	-3.5%	1.2%
O=C(NCCn1ccc2ccccc21)c1ccc(S(=O)(=O)N2CCCCC2)cc1	11.7µM*	7.6%	-3.5%	-26.6%	?	-16.6%
O=C1c2ccccc2C(=O)C1(CO)c1ccc(OC(F)F)cc1	11.7µM*	4.3%	-7.7%	-36.9%	126.4%	-1.5%
O=C(COc1ccc(Cl)cc1)Nc1ccccc1C(=O)NCc1cccnc1	?	0.4%	1.1%	15.4%	?	-15.0%
NNc1nc(C(F)(F)F)nc2ccccc12	-6.3%	-0.6%	6.0%	-13.5%	1.9%	-2.1%
CCCN(CCC)C(=O)c1cc(-c2ccc3c(c2)OCO3)nc2ccccc12	.	0.1%	-12.2%	9.6%	1.65µM*	-11.9%
Cc1ccc2c(c1)sc[n+]2Cc1ccccc1	69.0%	-12.4%	5.62µM*	-20.2%	21.9%	-13.2%
